Data reported in PubChem BioAssay.
A number with no mark means an inactive call. For some assays here: Entries with a potency or affinity are not part of this list. The source made the active and inactive calls. Unless noted, how the calls were made is not given here.

Tests used:
[1] = antimalarial activity against Dd2 strain (AID 2302;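 active means growth inhibition above 50% at the single 2 µM test dose, taken to imply half-maximal potency below 2 µM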;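 further: 0% = DMSO untreated growth and 100% = chloroquine plus artemisinin killed control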); settings: P. falciparum Dd2 in RBCs, LDH growth readout, 72 h; at 2 µM; hits give high values
[2] = HepG2 cytotoxicity, primary screen, cytotoxicity control for P. falciparum antimalarial project, cell-based, ATP luminescence (AID 2303;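 active means inhibition above 50%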;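 further: 0% = DMSO wells and 100% = digitonin-killed cells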); settings: HepG2 viability, 24-48 h, at 10 µM, hits give high values
[3] = target: L-lactate dehydrogenase (Plasmodium falciparum (isolate CDC / Honduras)) (UniProt Q27743); assay: PfLDH activity inhibition – cell lysate, 3D7 strain, counter-screen for P. falciparum growth inhibition project (AID 2304);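 further: 0% = vehicle and 100% = reference inhibitor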; settings: P. falciparum 3D7 crude extract, LDH APAD/NBT absorbance; at 2 µM; hits give high values
Sequence of L-lactate dehydrogenase (Plasmodium falciparum (isolate CDC / Honduras)) (Q27743 whole entry, looked up): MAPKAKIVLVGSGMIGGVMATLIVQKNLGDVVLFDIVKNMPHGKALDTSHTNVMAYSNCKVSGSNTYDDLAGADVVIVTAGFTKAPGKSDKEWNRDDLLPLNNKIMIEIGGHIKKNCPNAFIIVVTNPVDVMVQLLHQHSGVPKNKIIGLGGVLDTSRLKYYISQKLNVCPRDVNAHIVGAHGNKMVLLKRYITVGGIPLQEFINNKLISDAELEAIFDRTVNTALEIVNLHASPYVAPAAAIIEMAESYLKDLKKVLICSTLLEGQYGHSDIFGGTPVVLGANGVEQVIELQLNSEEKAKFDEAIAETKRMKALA

[4] = inhibition of 3D7 malaria parasite growth – strain 3D7 (AID 2306);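 further: 0% = DMSO wells and 100% = chloroquine plus artemisinin control wells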; settings: P. falciparum 3D7 erythrocytic growth, LDH absorbance, 72 h; at 2 µM; hits give high values
[5] = target: Calcium-dependent protein kinase 1 (Plasmodium falciparum (isolate 3D7)) (UniProt P62344); assay: PfCDPK1 kinase inhibitors, biochemical, TCAMS library (AID 1159585; cut-off not given, nearly all actives have IC50 up to about 0.98 µM;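 further: inhibitors leave more ATP so luminescence rises with inhibition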); settings: recombinant PfCDPK1, Kinase-Glo ATP depletion luminescence
Sequence of Calcium-dependent protein kinase 1 (Plasmodium falciparum (isolate 3D7)) (P62344 whole entry, looked up): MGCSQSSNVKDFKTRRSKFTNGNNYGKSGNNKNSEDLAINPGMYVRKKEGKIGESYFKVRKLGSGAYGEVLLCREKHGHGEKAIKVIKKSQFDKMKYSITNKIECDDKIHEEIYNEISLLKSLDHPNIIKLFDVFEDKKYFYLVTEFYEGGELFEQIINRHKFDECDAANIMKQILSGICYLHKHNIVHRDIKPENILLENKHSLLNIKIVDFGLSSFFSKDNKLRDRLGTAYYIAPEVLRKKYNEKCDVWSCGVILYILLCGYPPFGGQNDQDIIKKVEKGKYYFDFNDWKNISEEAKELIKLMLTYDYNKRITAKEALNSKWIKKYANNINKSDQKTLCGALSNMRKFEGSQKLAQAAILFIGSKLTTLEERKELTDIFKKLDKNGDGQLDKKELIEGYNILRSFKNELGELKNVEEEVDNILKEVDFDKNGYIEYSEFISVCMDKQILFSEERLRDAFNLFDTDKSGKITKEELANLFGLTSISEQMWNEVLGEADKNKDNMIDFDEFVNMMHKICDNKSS

[6] = target: Plasmodium falciparum protein kinase 6 (PK6, PF3D7_1337100) (UniProt Q8IDW1); assay: PfPK6 kinase inhibitors, biochemical, TCAMS library (AID 1159586); settings: recombinant PfPK6, Kinase-Glo ATP depletion luminescence
Sequence of Plasmodium falciparum protein kinase 6 (PK6, PF3D7_1337100) (Q8IDW1 1-305): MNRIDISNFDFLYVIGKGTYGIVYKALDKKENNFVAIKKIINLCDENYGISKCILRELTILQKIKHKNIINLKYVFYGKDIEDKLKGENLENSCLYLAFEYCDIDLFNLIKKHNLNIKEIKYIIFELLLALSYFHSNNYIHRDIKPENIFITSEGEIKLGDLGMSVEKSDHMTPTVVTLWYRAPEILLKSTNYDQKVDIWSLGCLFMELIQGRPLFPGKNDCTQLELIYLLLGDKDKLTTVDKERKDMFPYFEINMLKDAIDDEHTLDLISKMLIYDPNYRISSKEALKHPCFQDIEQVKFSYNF

[7] = target: Protein kinase 7 (PK7), Plasmodium falciparum 3D7 (PF3D7_0213400) (UniProt Q7YTF7); assay: inhibition of Plasmodium PK7 catalytic activity – biochemical, TCAMS antimalarial set, Kinase-Glo luminescence (AID 1159587); settings: recombinant PfPK7, Kinase-Glo ATP depletion luminescence
Sequence of Protein kinase 7 (PK7), Plasmodium falciparum 3D7 (PF3D7_0213400) (Q7YTF7 1-343): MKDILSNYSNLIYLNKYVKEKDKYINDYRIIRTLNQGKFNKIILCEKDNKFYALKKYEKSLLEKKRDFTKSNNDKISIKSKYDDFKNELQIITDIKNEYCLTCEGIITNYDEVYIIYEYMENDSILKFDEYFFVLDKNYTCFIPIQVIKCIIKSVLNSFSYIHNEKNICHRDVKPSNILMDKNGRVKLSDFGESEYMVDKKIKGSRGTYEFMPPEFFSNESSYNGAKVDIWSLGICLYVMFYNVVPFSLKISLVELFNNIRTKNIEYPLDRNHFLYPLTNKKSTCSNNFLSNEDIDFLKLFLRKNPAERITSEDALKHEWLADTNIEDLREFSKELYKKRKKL

[8] = target: Calcium-dependent protein kinase 4 (Plasmodium falciparum (isolate 3D7)) (UniProt Q8IBS5); assay: PfCDPK4 kinase inhibitors, biochemical, TCAMS library (AID 1159588; cut-off not given, nearly all actives have IC50 up to about 0.91 µM); settings: recombinant PfCDPK4, Kinase-Glo ATP depletion luminescence
Sequence of Calcium-dependent protein kinase 4 (Plasmodium falciparum (isolate 3D7)) (Q8IBS5 whole entry, looked up): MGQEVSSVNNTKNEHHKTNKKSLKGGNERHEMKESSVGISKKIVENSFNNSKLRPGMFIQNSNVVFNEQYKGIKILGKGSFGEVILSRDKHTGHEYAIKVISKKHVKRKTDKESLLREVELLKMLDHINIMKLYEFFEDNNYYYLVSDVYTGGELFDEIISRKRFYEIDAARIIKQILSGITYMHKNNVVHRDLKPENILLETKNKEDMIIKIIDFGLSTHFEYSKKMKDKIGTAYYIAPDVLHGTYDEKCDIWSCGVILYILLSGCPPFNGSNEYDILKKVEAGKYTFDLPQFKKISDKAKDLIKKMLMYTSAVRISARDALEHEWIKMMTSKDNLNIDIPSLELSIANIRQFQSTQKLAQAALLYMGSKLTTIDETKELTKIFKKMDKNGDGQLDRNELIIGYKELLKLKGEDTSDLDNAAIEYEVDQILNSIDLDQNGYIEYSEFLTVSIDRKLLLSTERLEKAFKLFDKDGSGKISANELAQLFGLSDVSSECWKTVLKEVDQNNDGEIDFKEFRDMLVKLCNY

Row | Compound | growth inhibition [1] | inhibition [2] | inhibition [3] [%] | growth inhibition [4] | outcome [5] | outcome [6] | outcome [7] | outcome [8]
1 | CCOc1c(CNCCCNc2nc3ccccc3[nH]2)cc(I)cc1OC | 4% | 42% | 1 | 100% (active) | inactive | inactive | inactive | inactive
2 | O=C(Nc1ccc(F)c(C(F)(F)F)c1)NC1CCN(CCCCCNC(=O)[C@@H]2C[C@H]2c2ccc(Cl)c(Cl)c2)CC1 | 16% | 96% (active) | 0 | 100% (active) | inactive | inactive | inactive | inactive
3 | Fc1ccc(C=NNc2ccnc3ccc(C(F)(F)F)cc23)cc1 | 6% | 22% | 4 | 90% (active) | inactive | inactive | inactive | inactive
4 | CN(C)c1ccc(-c2ccc(C(=O)NC3CCN(Cc4ccccc4)CC3)s2)cc1 | 10% | 20% | -3 | 92% (active) | inactive | inactive | inactive | inactive
5 | OC(CNCCCCCCNCC(O)c1ccc(Cl)c(Cl)c1)c1ccc(Cl)c(Cl)c1 (stereo not given) | 17% | 99% (active) | -5 | 90% (active) | inactive | inactive | inactive | inactive
6 | CCNc1cc(CC)nc(Nc2ccc(C)cc2)n1 | 24% | 22% | -1 | 100% (active) | inactive | inactive | inactive | inactive
7 | Cc1cc(N[C@@H](Cc2ccccc2)C(=O)NCc2cccs2)nc(NCCOc2ccccc2)n1 | 31% | 2% | -3 | 93% (active) | inactive | inactive | inactive | inactive
8 | Cc1c(Br)cc2[nH]c(-c3ccc(C(=O)NC4CCN(Cc5ccccc5)CC4)cc3)nc2c1C | 98% (active) | 4% | 1 | 102% (active) | inactive | inactive | inactive | inactive
9 | Nc1ccc(-c2ccc(NC(=O)Nc3ccccc3)cc2)cn1 | 93% (active) | -3% | -1 | 91% (active) | inactive | inactive | inactive | inactive
10 | COc1ccc2ncc(F)c([C@@H](O)CN3CCC(NCc4cc5c(cn4)OCS5)CC3)c2c1 | 98% (active) | 16% | -2 | 103% (active) | inactive | inactive | inactive | inactive
11 | CCCc1cn2c3c(cc(C(=O)N[C@@H](Cc4ccccc4)[C@H](O)CNC4CCCCC4)cc13)N(C)S(=O)(=O)CC2 | 98% (active) | 3% | -2 | 99% (active) | inactive | inactive | inactive | inactive
12 | Cc1cc(NC(=O)Nc2cccc(N(C)C)c2)c2ccccc2n1 | 95% (active) | 0% | 4 | 97% (active) | inactive | inactive | inactive | inactive
13 | Cc1cc(C)n(Cc2ccc(C(=O)NCC3CCCCC3)cc2)n1 | 1% | 0% | 2 | 95% (active) | inactive | inactive | inactive | inactive
14 | CC(C)C[C@H](Nc1ccnc(NCC2CCCCC2)n1)C(=O)NCCc1ccccc1 | 66% (active) | 10% | 0 | 88% (active) | inactive | inactive | inactive | inactive
15 | O=C(NCCCCN1CCC(c2ccc3c(c2OCC(O)c2ccc(Cl)cc2)CCCC3)CC1)c1ccc(-c2ccc(C(F)(F)F)cc2)cc1 (stereo not given) | 67% (active) | 100% (active) | -3 | 89% (active) | inactive | inactive | inactive | inactive
16 | CCCc1cc(Cc2cnc(N)nc2N)cc(CCC)c1O | 5% | 64% (active) | 2 | 96% (active) | inactive | inactive | inactive | inactive
17 | O=c1cc(NCCCNCc2csc(Br)c2Sc2ccc(Cl)cc2)[nH]c2ccccc12 | 83% (active) | 5% | 7 | 95% (active) | inactive | inactive | inactive | inactive
18 | Cc1c(C)n(C2CCCC2)c2ncnc(OC3CCN(CC(=O)NC4CC4)CC3)c12 | 92% (active) | 13% | -4 | 95% (active) | inactive | inactive | inactive | inactive
19 | Cc1cc(NC(=O)NCCN2CCC(NS(=O)(=O)c3ccccc3F)CC2)c2ccccc2n1 | 44% | 0% | -4 | 81% (active) | inactive | inactive | inactive | inactive
20 | O=[N+]([O-])c1cccc(S(=O)(=O)N2CCN(CC(O)COc3ccc(-c4ccccc4)cc3)CC2)c1 (stereo not given) | 32% | 11% | 0 | 94% (active) | inactive | inactive | inactive | inactive

Row | Compound | growth inhibition [1] | inhibition [2] | inhibition [3] [%] | growth inhibition [4] | outcome [5] | outcome [6] | outcome [7] | outcome [8]
21 | CCn1ccc2c(N3CCCC3=O)cc(C(=O)N[C@@H](Cc3ccccc3)[C@H](O)CNC3CCCCC3)cc21 | 98% (active) | 12% | 2 | 99% (active) | inactive | inactive | inactive | inactive
22 | CC(=O)Nc1cccc(C(=O)Nc2nc3ccc(-c4cc(=O)[nH]c(Nc5ccccc5Cl)n4)cc3[nH]2)c1 | 62% (active) | -2% | 6 | 99% (active) | inactive | inactive | inactive | inactive
23 | CC(C)CCNC(=O)C1Cc2c([nH]c3cc(Cl)ccc23)C2(CCN(CCc3ccccc3)CC2)N1 (stereo not given) | 55% (active) | 17% | 5 | 103% (active) | inactive | inactive | inactive | inactive
24 | Cn1c(/C=C/C(=O)NC2CCC(CCN3CCc4ccc(C#N)cc4CC3)CC2)cc2ccccc21 (stereo not given) | 29% | 15% | -1 | 101% (active) | inactive | inactive | inactive | inactive
25 | COc1cc(OC)cc(-c2nc3c(C#N)c(OCCN(C)C)ccc3[nH]2)c1 | 25% | 4% | -3 | 99% (active) | inactive | inactive | inactive | inactive
26 | C(=Cc1nc2ccccc2s1)c1ccc2c(c1)OCCO2 | 96% (active) | 13% | 1 | 98% (active) | inactive | inactive | inactive | inactive
27 | CCOc1c(Br)cc(Cl)cc1CNCCCNc1nc2ccccc2[nH]1 | 3% | 27% | -2 | 98% (active) | inactive | inactive | inactive | inactive
28 | CN(C)CCN(C)Cc1cccc(-c2cccc(NC(=O)c3cccc(C#N)c3)c2)c1 | 10% | -4% | -1 | 92% (active) | inactive | inactive | inactive | inactive
29 | CCCCCCNC(=O)C1Cc2c([nH]c3ccc(Br)cc23)C2(CCN(CCc3ccccc3)CC2)N1 (stereo not given) | 94% (active) | 36% | 0 | 100% (active) | inactive | inactive | inactive | inactive
30 | CCCCN(Cc1cccc(C(F)(F)F)c1Cl)c1ccc(C(O)(C(F)(F)F)C(F)(F)F)cc1 | 55% (active) | 10% | -3 | 91% (active) | inactive | inactive | inactive | inactive
31 | Fc1ccc2c(NN=Cc3ccc(Cl)cc3)ccnc2c1 | 99% (active) | 7% | -1 | 101% (active) | inactive | inactive | inactive | inactive
32 | COCCNCc1ccc(-c2ccc3c(Nc4ccc(F)cc4Cl)ccnc3c2)o1 | 100% (active) | 22% | 2 | 100% (active) | inactive | inactive | inactive | inactive
33 | CC(C)(C)c1ccc(-c2ccccc2CNC(=O)c2cccc(O)c2)cc1 | 88% (active) | 3% | -2 | 99% (active) | inactive | inactive | inactive | inactive
34 | COc1cc2c(cc1NS(=O)(=O)c1ccc(OCc3ccc(Br)cc3)cc1)CCN(C1CCC1)CC2 | 30% | 36% | 2 | 94% (active) | inactive | inactive | inactive | inactive
35 | CCc1c(CCNCCc2cccc(CCNCCc3ccc(OC)c(OC)c3CC)c2)ccc(OC)c1OC | 67% (active) | 100% (active) | -6 | 81% (active) | inactive | inactive | inactive | inactive
36 | CC1(C)N=C(NC(=O)Nc2ccc([N+](=O)[O-])cc2)N=C(N)N1OCc1cccc2ccccc12 | 21% | 35% | -3 | 97% (active) | inactive | inactive | inactive | inactive
37 | O=C(Nc1cccc(-c2cc(-c3c(Cl)cccc3Cl)no2)c1)c1cncc(-c2cccs2)c1 | 39% | -1% | -2 | 91% (active) | inactive | inactive | inactive | inactive
38 | O=c1cc(NCCCNC2CCOc3c(Cl)cc(Cl)cc32)[nH]c2ccccc12 (stereo not given) | 88% (active) | -7% | -3 | 100% (active) | inactive | inactive | inactive | inactive
39 | O=C1NC(=O)C(c2cccc(NC(=O)c3ccncc3)c2)=C1c1ccccc1 | -3% | 5% | 3 | 101% (active) | inactive | inactive | inactive | inactive
40 | CN1CCC(C(=O)Nc2ccc(-c3ccc(-c4nc5ccccc5[nH]4)s3)cc2)CC1 | 22% | 30% | 3 | 99% (active) | inactive | inactive | inactive | inactive
